Experimental findings from PubChem BioAssay (NCATS) are described below.

Each structure is given as a SMILES string. Inconclusive results are not listed. Activity calls are given as the source filed them. Unless noted, calls come from the whole dose curve; as a rule, active = well fitted curve in the direction sought with a large enough effect; inconclusive = small, poorly fitted or top-dose-only effect, or another doubt; inactive = no such curve, though single readings can be large; an effect the other way counts as inactive or inconclusive.

A short description of assay [1]: Validation screen for small molecules that induce genotoxicity in human embryonic kidney (HEK293T) cells expressing luciferase-tagged ELG1 (AID 493106). Note: 0% is about no effect. The method in brief: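 ELG1-luciferase reporter readout (ONE-Glo, 30 min, room temperature) after 16 hr compound treatment at 37 °C of HEK293T cells at 2,000 per well. Rising luminescence flags genotoxic stress.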

Assay [2] deals with Thyrotropin-releasing hormone receptor (Homo sapiens) (UniProt P34981). Nature of the assay: qHTS for Small Molecule Agonists and Allosteric Enhancers of Human TRH Receptor: Validation Screen for Agonists (AID 493127;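 active = calcium activation more than 3 SD above the typical response in the agonist read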;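 note: intracellular calcium rise by fluo-8 fluorescence before TRH EC20 addition; 0% is about no effect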). The settings on record: TRH receptor agonist cell assay; at 2 µM; stronger effect = higher value. The method in brief: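 Compound-evoked intracellular calcium release in fluo-8-loaded TRHR cells, read kinetically on FDSS (Ex 480/Em 530, 1 s/cycle) after 23 nL pintool transfer. Agonist phase preceded 10 nM TRH EC20 addition.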
Chain of Thyrotropin-releasing hormone receptor (Homo sapiens) (P34981 whole entry, looked up): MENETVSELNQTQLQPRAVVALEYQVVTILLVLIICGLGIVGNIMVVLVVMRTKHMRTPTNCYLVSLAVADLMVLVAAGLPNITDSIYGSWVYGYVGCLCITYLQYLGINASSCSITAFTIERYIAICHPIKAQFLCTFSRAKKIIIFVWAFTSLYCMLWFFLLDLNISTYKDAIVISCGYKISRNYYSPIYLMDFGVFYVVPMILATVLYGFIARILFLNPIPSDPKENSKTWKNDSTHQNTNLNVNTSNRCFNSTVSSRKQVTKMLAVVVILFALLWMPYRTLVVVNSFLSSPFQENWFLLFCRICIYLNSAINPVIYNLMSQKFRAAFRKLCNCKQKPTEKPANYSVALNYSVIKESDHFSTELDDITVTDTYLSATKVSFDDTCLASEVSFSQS
In general terms: In qHTS, concentration-response curves come from the screen itself.

Assay [3] in a line: Nrf2 qHTS screen for inhibitors: Validation (AID 493153; active = well fitted inhibition curve with a large enough effect in the main read-out, with a control signal flat, not every such curve was filed as active; note: potency is the fitted concentration of half-maximal effect). To be noted: Potency: luciferase luminescence; viability change: measured here: cytotoxicity max response. The method in brief:
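Concentration-response on A549 ARE_Fluc reporter cells exposed 18-24 h at 37 C, 5% CO2. Cytotoxicity read first by CellTiter-Fluor fluorescence (Ex 405/Em 525), then Nrf2 inhibition by BugLite luminescence after 15 min.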

A short description of assay [4]: qHTS for Inhibitors of Cell Surface uPA Generation: Validation Assay (AID 493164).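 Note: RAW 264.7 macrophage cells exposed to compound for 18 h; 0% is about no effect.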 In a few lines:
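ATP-Lite luminescence read-out: ATP remains high when uPA activity-dependent LF translocation into the cytoplasm is blocked. RAW 264.7 cells, 18 h compound exposure at 37 C; 7-point titration, 2.45 nM to 38.3 uM final.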

In assay [5] the target is Galactokinase (Homo sapiens) (UniProt P51570). Nature of the assay: qHTS Validation Assay for Inhibitors of Human Galactokinase (GALK) (AID 493189). Note: 0% is about no effect. In a few lines:
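GALK (5 nM) with 35 uM ATP and 100 uM galactose in HEPES pH8.0, MgCl2, NaCl, DTT, BSA; 1 h at room temperature. Residual ATP read by Kinase-Glo Plus luminescence after 10 min.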

A short description of assay [6]: Validation screen for small molecules that induce DNA re-replication in SW480 colon adenocarcinoma cells (AID 504364). Note: 0% is about no effect. The method in brief: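 Image-based DNA content read-out: Hoechst stain 40 min, total nuclear fluorescence intensity (ex 405 nm, em 500-530 nm) after 48 h compound exposure of 250 SW480 cells/well at 37 C, 5% CO2, versus DMSO vehicle.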
For assay [7], the target named is Peptidyl-prolyl cis-trans isomerase NIMA-interacting 1 (Homo sapiens) (UniProt Q13526). Nature of the assay: qHTS Validation Assay to Find Inhibitors of Pin1 (AID 504536; active = well fitted inhibition curve with a large enough effect in the polarisation, with a control signal flat, not every such curve was filed as active; the % refers to the polarisation;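 note: 0% = full Pin1 enzyme wells and -100% = no-enzyme wells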). In a few lines: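 Fluorescence polarization competition: compounds (titration) displace HiFluor-488-labeled Pin1-1b peptide from Pin1 (0.3 uM final) in pH 7.5 HEPES buffer with DTT, 10 min at room temperature; %Activity normalized to no-enzyme wells, curves fitted.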
Chain of Peptidyl-prolyl cis-trans isomerase NIMA-interacting 1 (Homo sapiens) (Q13526 whole entry, looked up): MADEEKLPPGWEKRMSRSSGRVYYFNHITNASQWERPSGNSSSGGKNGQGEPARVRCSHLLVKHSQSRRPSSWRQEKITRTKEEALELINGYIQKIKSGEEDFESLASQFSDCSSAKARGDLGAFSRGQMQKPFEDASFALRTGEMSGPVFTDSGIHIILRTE

For assay [8], the target named is Phosphoglycerate kinase, glycosomal (Trypanosoma brucei brucei) (UniProt P07378). Nature of the assay: qHTS Validation Assay to Find Inhibitors of Phosphoglycerate Kinase (AID 504547).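 Note: control wells lack PGK and mark full inhibition.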 In a few lines: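 In TEA buffer (100mM, pH 7.6) containing 5mM MgCl2 and 0.01% Tween-20, the GAPDH-coupled PGK reaction proceeded for 60 minutes at room temperature before a single luminescence reading using Kinase-Glo Plus.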
Chain of Phosphoglycerate kinase, glycosomal (Trypanosoma brucei brucei) (P07378 whole entry, looked up): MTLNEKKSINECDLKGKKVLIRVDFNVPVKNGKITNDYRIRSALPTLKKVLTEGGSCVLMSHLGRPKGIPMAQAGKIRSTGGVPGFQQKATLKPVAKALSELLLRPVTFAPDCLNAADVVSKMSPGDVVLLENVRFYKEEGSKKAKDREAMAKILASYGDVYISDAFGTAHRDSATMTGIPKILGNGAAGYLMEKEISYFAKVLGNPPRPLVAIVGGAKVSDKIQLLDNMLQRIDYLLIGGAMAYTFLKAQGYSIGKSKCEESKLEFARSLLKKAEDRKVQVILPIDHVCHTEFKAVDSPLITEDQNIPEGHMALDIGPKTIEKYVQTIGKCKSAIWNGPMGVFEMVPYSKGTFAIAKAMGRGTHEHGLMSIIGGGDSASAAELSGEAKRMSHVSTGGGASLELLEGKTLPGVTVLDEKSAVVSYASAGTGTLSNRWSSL

Assay [9] concerns the target phosphoglycerate mutase (Leishmania major) (UniProt Q4Q090). Briefly: qHTS Validation Assay to Find Inhibitors of Phosphoglycerate Mutase (AID 504548). Note: series mostly up to about 58 µM; % is set by controls: 0 for no effect and ±100 for the full control effect. The method in brief:
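Lm PGAM at 1.25 nM final with substrate in 100 mM TEA pH 7.6, 5 mM MgCl2, 0.01% Tween-20; 45 min at room temperature. Kinase-GloPlus added, 10 min, end-point luminescence read.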

The target of assay [10] is Ubiquitin carboxyl-terminal hydrolase 1 (Homo sapiens) (UniProt O94782). Briefly: Inhibitors of USP1/UAF1: Pilot qHTS (AID 504865).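 Note: rhodamine fluorescence freed from ubiquitin-rhodamine substrate followed over time; top concentration of the series differs between compounds; % is set by controls: 0 for no effect and ±100 for the full control effect; nearly all actives have a fitted effect of over 35% in size.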 The method in brief:
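USP1/UAF1 complex (1nM) preincubated with compound 15 min at room temperature, then Ub-Rho substrate (150nM final) added. Fluorescence read kinetically at 480/540 nm, 6 reads every 60 seconds. Buffer: 50mM HEPES pH 7.8, 0.5mM EDTA, 0.1 mg/ml BSA, 1mM TCEP, 0.01% Tween-20.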

A short description of assay [11]: qHTS for Inhibitors of ATXN expression: Validation of Cytotoxic Assay (AID 588349). Note: % is set by controls: 0 for no effect and ±100 for the full control effect. In a few lines: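 Cytotoxicity counter-screen: ATP-based luminescent viability (CellTiter Glo) after 72 hr exposure of HEK293 cells to a compound titration at 37 degrees C.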
Assay [12] concerns the target ATPase family AAA domain-containing protein 5 (Homo sapiens) (UniProt Q96QE3). Briefly: Validation screen for small molecules that inhibit ELG1-dependent DNA repair in human embryonic kidney (HEK293T) cells expressing luciferase-tagged ELG1 (AID 493107).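 Note: series mostly up to about 46 µM; % is set by controls: 0 for no effect and ±100 for the full control effect; inhibitors lower the ELG1-luciferase luminescence signal; nearly all actives have a fitted effect of over 70% in size.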 In a few lines: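 Luciferase read-out, ONE-Glo, 30 min at room temperature, follows 16 h co-exposure at 37 C of compound and the DNA-damaging agent 5-fluorouridine. Cells: HEK293T with ELG1-luciferase fusion, 2,000 per well, DMSO as vehicle.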

Assay [13] is described as follows: qHTS for Inhibitors of ATXN expression: Validation (AID 588378). Note: series mostly up to about 57 µM; % is set by controls: 0 for no effect and ±100 for the full control effect; nearly all actives have a fitted effect of over 75% in size. In a few lines:
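Luminescence from an ATXN2-FFLuc reporter in HEK293 cells served as read-out after 24 h compound treatment at 37 degrees C; CellTiter-Fluor fluorescence was recorded first to assess viability.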

The target of assay [14] is Estrogen receptor (Homo sapiens) (UniProt P03372). Briefly: qHTS assay for small molecule antagonists of estrogen receptor alpha signaling (AID 588513; active = well fitted curve in the direction sought with a large enough effect in the signal ratio, with a control signal flat, not every such curve was filed as active; the % refers to the signal ratio; note: % is set by controls: 0 for no effect and ±100 for the full control effect). In a few lines: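 ER-alpha-UAS-bla GripTite HEK 293 cells in medium with 2% charcoal/dextran-treated FBS were preincubated 4 h at 37 C, dosed with compound (1:2 titration), stimulated with 0.5nM 17-beta-estradiol for 18 h, then read by CCF4 beta-lactamase fluorescence.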

Assay [15] has the same target. Nature of the assay: qHTS assay for small molecule agonists of estrogen receptor alpha signaling (AID 588514; calls by dose curve;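 note: 0% = vehicle only and 100% = reference agonist; nearly all actives have a fitted effect of over 70% in size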). The method in brief:
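EC50 and efficacy came from Hill fits of beta-lactamase reporter signal (CCF4 dye, 2 h at room temperature) scaled between DMSO and 20 nM 17-beta-estradiol. Agonist mode: HEK293 ER-alpha-UAS-bla cells in charcoal/dextran-stripped serum medium, 18 h compound exposure at 37 C.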

Assay [16] concerns the target DNA dC->dU-editing enzyme APOBEC-3G (Homo sapiens) (UniProt Q9HC16). Briefly: qHTS for inhibitors of Vif-A3G interactions: Validation (AID 588379). Note: 0% is about no effect. The method in brief: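 Yellow fluorescence (Ex 488, Em 500-530) of Vif-coexpressing HeLa A3G-eYFP cells, scanned by Acumen cytometer, reports blocked A3G degradation. Cells plated at 700/well overnight at 37 deg C before compound addition, then a further overnight compound incubation at 37 deg C.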

Chain of Galactokinase (Homo sapiens) (P51570 whole entry, looked up): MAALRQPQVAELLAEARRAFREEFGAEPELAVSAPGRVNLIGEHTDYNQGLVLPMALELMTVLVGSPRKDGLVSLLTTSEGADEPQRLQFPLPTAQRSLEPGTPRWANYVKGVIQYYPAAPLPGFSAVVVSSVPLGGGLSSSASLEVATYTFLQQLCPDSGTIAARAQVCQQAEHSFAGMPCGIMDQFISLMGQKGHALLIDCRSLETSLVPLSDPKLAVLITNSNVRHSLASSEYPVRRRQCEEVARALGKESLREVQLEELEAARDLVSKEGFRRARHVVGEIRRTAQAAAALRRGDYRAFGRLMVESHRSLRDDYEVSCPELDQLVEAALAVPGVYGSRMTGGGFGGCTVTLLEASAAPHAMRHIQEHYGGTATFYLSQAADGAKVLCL
Chain of Ubiquitin carboxyl-terminal hydrolase 1 (Homo sapiens) (O94782 whole entry, looked up): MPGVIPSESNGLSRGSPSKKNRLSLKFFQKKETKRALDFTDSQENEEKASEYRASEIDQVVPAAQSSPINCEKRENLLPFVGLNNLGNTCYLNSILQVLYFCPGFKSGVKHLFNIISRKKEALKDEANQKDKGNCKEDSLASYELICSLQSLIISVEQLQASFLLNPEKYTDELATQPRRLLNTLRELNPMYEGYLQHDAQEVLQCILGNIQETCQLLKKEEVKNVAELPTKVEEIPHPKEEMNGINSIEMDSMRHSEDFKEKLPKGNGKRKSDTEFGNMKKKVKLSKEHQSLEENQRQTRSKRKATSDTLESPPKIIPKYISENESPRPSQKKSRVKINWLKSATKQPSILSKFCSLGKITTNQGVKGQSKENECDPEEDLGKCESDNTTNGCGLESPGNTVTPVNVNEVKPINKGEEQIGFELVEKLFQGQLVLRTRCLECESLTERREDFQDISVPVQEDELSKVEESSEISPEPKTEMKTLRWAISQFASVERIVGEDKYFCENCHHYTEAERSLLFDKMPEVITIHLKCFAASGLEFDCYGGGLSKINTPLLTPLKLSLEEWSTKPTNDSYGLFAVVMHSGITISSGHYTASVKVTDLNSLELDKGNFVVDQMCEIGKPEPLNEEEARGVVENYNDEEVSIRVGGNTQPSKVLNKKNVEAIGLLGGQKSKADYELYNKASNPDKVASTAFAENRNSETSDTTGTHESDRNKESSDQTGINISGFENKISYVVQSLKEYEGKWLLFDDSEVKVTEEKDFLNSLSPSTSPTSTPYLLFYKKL
Chain of ATPase family AAA domain-containing protein 5 (Homo sapiens) (Q96QE3 whole entry, looked up, the tested form may be a part): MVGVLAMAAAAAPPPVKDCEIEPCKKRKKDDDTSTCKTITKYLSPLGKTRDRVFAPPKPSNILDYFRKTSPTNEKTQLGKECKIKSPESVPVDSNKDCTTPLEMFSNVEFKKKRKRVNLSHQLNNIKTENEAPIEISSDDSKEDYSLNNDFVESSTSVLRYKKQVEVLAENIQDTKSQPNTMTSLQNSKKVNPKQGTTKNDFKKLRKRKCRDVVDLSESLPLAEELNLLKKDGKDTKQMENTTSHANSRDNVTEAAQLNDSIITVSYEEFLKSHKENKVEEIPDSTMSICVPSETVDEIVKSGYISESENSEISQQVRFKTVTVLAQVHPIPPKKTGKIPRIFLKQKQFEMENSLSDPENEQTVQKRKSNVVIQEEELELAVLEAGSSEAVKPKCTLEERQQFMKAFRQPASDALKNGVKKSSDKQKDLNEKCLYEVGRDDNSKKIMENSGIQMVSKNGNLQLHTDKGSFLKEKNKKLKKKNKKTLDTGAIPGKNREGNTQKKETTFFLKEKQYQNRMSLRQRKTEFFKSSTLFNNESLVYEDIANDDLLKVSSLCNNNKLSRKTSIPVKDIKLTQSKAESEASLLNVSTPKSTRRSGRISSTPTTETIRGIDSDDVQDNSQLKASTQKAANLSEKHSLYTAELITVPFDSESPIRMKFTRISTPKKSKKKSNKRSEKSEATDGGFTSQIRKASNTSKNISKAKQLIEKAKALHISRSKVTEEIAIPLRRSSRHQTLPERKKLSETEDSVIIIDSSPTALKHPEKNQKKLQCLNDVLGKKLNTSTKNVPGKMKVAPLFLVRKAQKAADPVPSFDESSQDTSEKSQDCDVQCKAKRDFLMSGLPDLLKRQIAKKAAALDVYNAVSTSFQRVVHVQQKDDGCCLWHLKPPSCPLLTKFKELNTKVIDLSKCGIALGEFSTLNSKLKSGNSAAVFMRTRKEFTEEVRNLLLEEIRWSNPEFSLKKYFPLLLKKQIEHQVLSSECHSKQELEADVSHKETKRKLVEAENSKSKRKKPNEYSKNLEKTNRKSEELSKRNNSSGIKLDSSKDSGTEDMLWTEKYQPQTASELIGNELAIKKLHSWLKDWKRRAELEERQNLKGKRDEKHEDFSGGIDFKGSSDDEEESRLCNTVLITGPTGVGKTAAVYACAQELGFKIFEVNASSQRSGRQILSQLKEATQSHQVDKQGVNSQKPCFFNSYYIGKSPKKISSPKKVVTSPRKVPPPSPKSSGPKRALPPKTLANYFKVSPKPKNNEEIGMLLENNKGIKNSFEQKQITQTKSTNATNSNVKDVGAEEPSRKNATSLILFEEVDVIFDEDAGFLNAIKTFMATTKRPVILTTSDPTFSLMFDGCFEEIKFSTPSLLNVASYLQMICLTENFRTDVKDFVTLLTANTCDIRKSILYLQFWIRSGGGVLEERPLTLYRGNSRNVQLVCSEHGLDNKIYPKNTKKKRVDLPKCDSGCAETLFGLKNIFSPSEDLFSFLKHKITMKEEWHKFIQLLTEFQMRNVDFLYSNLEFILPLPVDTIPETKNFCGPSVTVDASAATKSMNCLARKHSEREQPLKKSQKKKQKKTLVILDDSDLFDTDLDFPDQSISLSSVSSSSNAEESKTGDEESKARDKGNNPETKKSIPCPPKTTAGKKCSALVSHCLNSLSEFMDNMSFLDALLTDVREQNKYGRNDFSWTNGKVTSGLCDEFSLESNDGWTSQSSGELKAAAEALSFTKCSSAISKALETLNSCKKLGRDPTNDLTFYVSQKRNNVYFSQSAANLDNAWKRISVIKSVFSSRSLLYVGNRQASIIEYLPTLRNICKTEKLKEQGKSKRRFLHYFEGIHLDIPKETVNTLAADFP
Chain of DNA dC->dU-editing enzyme APOBEC-3G (Homo sapiens) (Q9HC16 whole entry, looked up): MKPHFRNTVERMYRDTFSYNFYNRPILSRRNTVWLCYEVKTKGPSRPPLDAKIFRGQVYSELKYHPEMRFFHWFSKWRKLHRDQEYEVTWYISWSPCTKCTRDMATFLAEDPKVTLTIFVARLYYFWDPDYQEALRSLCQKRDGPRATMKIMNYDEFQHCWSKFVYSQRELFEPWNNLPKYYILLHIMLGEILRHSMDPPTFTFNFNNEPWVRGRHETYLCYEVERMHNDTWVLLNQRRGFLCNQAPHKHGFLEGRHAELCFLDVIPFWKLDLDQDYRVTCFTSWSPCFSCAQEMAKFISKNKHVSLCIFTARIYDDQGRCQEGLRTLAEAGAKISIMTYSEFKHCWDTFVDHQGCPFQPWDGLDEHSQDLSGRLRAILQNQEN
Chain of phosphoglycerate mutase (Leishmania major) (Q4Q090 1-553): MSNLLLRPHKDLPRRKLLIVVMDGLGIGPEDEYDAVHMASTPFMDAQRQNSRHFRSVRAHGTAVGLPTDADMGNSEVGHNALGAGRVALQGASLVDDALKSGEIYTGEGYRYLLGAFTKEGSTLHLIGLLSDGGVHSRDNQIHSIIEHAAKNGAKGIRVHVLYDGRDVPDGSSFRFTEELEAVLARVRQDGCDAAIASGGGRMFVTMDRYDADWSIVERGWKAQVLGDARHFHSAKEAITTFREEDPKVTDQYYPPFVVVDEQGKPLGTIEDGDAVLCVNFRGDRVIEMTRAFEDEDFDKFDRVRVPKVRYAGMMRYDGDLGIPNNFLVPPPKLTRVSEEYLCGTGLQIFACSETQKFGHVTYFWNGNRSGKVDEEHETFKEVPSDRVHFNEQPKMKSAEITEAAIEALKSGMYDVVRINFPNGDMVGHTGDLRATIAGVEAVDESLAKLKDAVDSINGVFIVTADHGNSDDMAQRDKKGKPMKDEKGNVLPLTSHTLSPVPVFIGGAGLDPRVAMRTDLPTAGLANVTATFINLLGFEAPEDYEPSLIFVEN

Consider `CCn1ccnc1CC1COc2ccccc2O1` (centres undefined), for which the Potency result in assay [1], in [3], in [10] and in assay [11] was “inactive” in each case. In addition, in assay [2], the activation is 1.56% (inactive). Further, the viability change in [3] was -1.46%. In addition, the compound was called inactive in assay [4], in assay [5], in assay [6], in assay [7], in [8] and in assay [9].

As to `C[C@]12C=CC(=O)C=C1CC[C@H]1[C@@H]3C[C@@H](O)[C@](O)(C(=O)CO)[C@@]3(C)C[C@H](O)[C@@]12F`, the Potency result in [1], in assay [12], in assay [10], in assay [11], in [13] and in assay [15] was “inactive” each time. The Potency in [3] was 0.082 µM (active). Besides, the viability change in assay [3] is -4.26%. For the same compound, the result in assay [5], in assay [6], in [7], in [8], in assay [9] and in [14] was inactive.

For `CN1C[C@H](C(=O)N[C@]2(C)O[C@@]3(O)[C@@H]4CCCN4C(=O)[C@H](Cc4ccccc4)N3C2=O)C[C@@H]2c3cccc4[nH]cc(c34)C[C@H]21`, the Potency entry in [1], in [11] and in assay [13] was “inactive” throughout. Further, the call in assay [4], in assay [7] and in [9] was inactive.

As to `C[C@]12CC[C@@H]3c4ccc(O)cc4C[C@@H](CCCCCCCCCS(=O)CCCC(F)(F)C(F)(F)F)[C@H]3[C@@H]1CC[C@@H]2O` (some centres undefined), the Potency entry in assay [1], in assay [11] and in assay [13] was “inactive” in each case. For the same compound, the compound was classed as inactive in assay [4], in assay [7], in [8] and in [9].

On to `CN/C(=C\[N+](=O)[O-])NCCSCc1ccc(CN(C)C)o1`, for which the Potency result in assay [1], in assay [12], in assay [3], in assay [10] and in assay [11] was “inactive” throughout. In addition, the viability change in assay [3] was determined as 4.46%. The result in assay [4], in assay [5], in assay [6], in assay [7], in [8] and in assay [9] was inactive. For the same compound, the result in assay [16] was inactive.

With `Cc1nc2ccccn2c(=O)c1CCN1CCC(C(=O)c2ccc(F)cc2)CC1`, the Potency entry in [1], in [3], in [10], in assay [11] and in [13] was “inactive” each time. For the same compound, in [3], the viability change was -13.1%. Besides, the compound was classed as inactive in assay [4], in assay [5], in assay [6], in assay [7], in assay [8] and in assay [9].

On to `N[C@@H](COP(=O)(O)O)C(=O)O`, for which the Potency result in assay [1], in assay [12], in assay [3], in assay [10], in assay [11] and in assay [13] was “inactive” each time. Also, the viability change in assay [3] amounted to 6.46%. In addition, the compound was classed as inactive in assay [5], in assay [6], in [7], in assay [9] and in [16].

Take `O=C(O)CCCCCCCC(=O)O`: the Potency entry in assay [1], in assay [12], in assay [10], in assay [11] and in [13] was “inactive” throughout. Moreover, the compound was classed as inactive in [5], in [6], in assay [7] and in assay [9].

With `CNC1(C)C2CCC(C2)C1(C)C` (centres undefined), the Potency result in assay [1], in [10], in assay [11] and in [13] was “inactive” throughout. The activation in assay [2] is 0.375% (inactive). Besides, the result in assay [5], in assay [6], in assay [7], in [8] and in assay [9] was inactive.

Turning to `COc1cc(Cc2cnc(N)nc2N)cc(OC)c1OC`, the Potency result in assay [3], in assay [10], in assay [11] and in assay [15] was “inactive” in each case. For the same compound, the viability change in assay [3] stood at 1.71%. The call in [4], in [5], in assay [6], in assay [7], in assay [9] and in assay [16] was inactive. Also, the result in assay [14] was inactive.

As to `NC(=O)N1c2ccccc2C=Cc2ccccc21`, the Potency entry in assay [1], in assay [12], in assay [3], in assay [10], in [11] and in assay [13] was “inactive” in each case. In addition, the Potency result in assay [15] is “inactive”. Further, the viability change in assay [3] was -0.0645%. Further, the outcome in assay [4], in assay [5], in assay [6], in assay [7], in [9] and in assay [14] was inactive.

In the case of `CCCN(CCC)C(=O)C(CCC(=O)O)NC(=O)c1ccccc1` (centres undefined), the Potency entry in [1], in assay [12], in assay [10] and in [11] was “inactive” in each case. Further, the compound was classed as inactive in assay [5], in assay [6], in assay [7] and in assay [9].
